Screening data deposited in PubChem BioAssay by National Center for Advancing Translational Sciences (NCATS).
Sampled rows, rich in hits. Any-hit rate of the full collection: about 5.4%.
Vaccinia Venus = inhibitors of vaccinia virus (Venus reporter); Vaccinia virus Venus reporter expression, fluorescence; Potency, µM (highest dose often 36.5 µM), usual class: inhibitors; 330,000 compounds, 0.46% hits; AID 720580; calls by dose curve; tested in A549 cells; further: nearly all actives have a fitted effect of over 30% in size
VACV mCherry inh = inhibitors of vaccinia virus infection (mCherry reporter signal) | Vaccinia virus mCherry reporter infection, fluorescence | AID 720579 | 310,000 compounds, 0.63% hits | Potency, µM (highest dose often 36.5 µM), actives largely listed as inhibitors; calls by dose curve; tested in A549 cells; further: nearly all actives have a fitted effect of over 35% in size
MARV entry inh = blocks Marburg virus binding to or entry into cells; Potency, µM (highest dose often 37.8 µM), actives largely listed as inhibitors; Marburg virus pseudotyped entry inhibition, cell reporter; 300,000 compounds, 1.8% hits; calls by dose curve; tested in HEK293 cells
FMDV inh = blocks foot and mouth disease virus; FMDV antiviral cell-based qHTS; 410,000 compounds, 1.2% hits; Potency, µM (series often up to 57.9 µM), usual class: inhibitors; calls by dose curve; tested in HEK293T cells; further: read-out not given here; nearly all actives have a fitted effect of over 45% in size
LASV entry inh = blocks Lassa virus binding to or entry into cells | Lassa virus pseudotype entry inhibition, cell reporter | 300,000 compounds, 1.2% hits | Potency, µM (series often up to 37.9 µM), actives largely listed as inhibitors; calls by dose curve; tested in HEK293 cells; further: nearly all actives have a fitted effect of over 50% in size
Sm TGR inh = blocks Schistosoma mansoni thioredoxin glutathione reductase; Q962Y6; purified TGR, DTNB reduction, TNB absorbance 405 nm; Potency, µM (highest dose often 114 µM), actives largely listed as inhibitors; 360,000 compounds, 3% hits; AID 485364; active means well fitted inhibition curve with a large enough effect; inconclusive means small, poorly fitted or top-dose-only effect; inactive means no such curve, though single readings can be large or run the other way; further: nearly all actives have a fitted effect of over 60% in size
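Kinetic colorimetric format: TGR-catalysed, NADPH-driven DTNB reduction monitored via TNB absorbance. Enzyme dispensed at 20 nM; compound exposure 15 min at room temperature before reaction start.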
Hits are given with their value; ! = not active in a repeat.

For Cc1ccccc1N(Cc1cc(=O)[nH]c2ccccc12)C(=O)C(C)C the results were Vaccinia Venus inactive, VACV mCherry inh inactive, MARV entry inh inconclusive, FMDV inh inactive, LASV entry inh inactive and Sm TGR inh inactive.
Screening CC1CCC(C(C)C)C(OCC(O)CN2CCCC(C)C2)C1 (stereo not drawn) returned Vaccinia Venus inactive, VACV mCherry inh inconclusive, MARV entry inh inconclusive, FMDV inh inconclusive, LASV entry inh 5.6µM and Sm TGR inh inactive.
For COc1ccc(C(NC(=O)C(C)C)c2ccc3cccnc3c2O)cc1 (stereo not drawn) the results were Vaccinia Venus inconclusive, VACV mCherry inh 4.5µM, MARV entry inh inconclusive, FMDV inh inconclusive, LASV entry inh 2.5µM and Sm TGR inh inactive.
`O=C(COc1ncnc2scc(-c3ccc(F)cc3)c12)NCc1ccco1` gave Vaccinia Venus inconclusive, MARV entry inh inactive, FMDV inh inactive, LASV entry inh inactive and Sm TGR inh inactive.
`CCOC(=O)Cn1cc2c(c1-c1ccc(Cl)cc1)c(=O)n(C)c(=O)n2C` gave Vaccinia Venus inactive, VACV mCherry inh inactive, MARV entry inh inactive, FMDV inh inactive, LASV entry inh inactive and Sm TGR inh inactive.
CCOc1ccccc1NC(=O)C(=O)N/N=C/c1cc(Br)ccc1O was read as Vaccinia Venus inactive, VACV mCherry inh inconclusive, MARV entry inh 2.51µM, FMDV inh inactive, LASV entry inh 1.58µM and Sm TGR inh inactive.
`CCc1cc(C(c2ccc(OC)c(OC)c2)N2CCOCC2)c(NC(=O)c2ccccc2)s1` (stereo not drawn) gave Vaccinia Venus inactive, VACV mCherry inh inactive, MARV entry inh inconclusive, FMDV inh inactive, LASV entry inh inconclusive and Sm TGR inh 2.51µM.
For COc1cc2c(cc1OC)[C@@H]1O[C@](CCCCN3C(=O)c4ccccc4C3=O)(C2)Oc2cc(C)n(Cc3ccccc3)c(=O)c21 the results were MARV entry inh inactive.
`COc1ccc(C2CC(=O)N(CC(=O)Nc3ccc(C)c(Cl)c3)c3ccccc3S2)cc1OC` (stereo not drawn) gave Vaccinia Venus inconclusive, VACV mCherry inh inconclusive, MARV entry inh inconclusive, FMDV inh inactive and Sm TGR inh inactive.
For COc1ccc(Cc2n[nH]c(=S)n2N)cc1OC the results were Vaccinia Venus inactive, VACV mCherry inh inactive, MARV entry inh inactive, FMDV inh inactive and LASV entry inh inactive.
Screening O=C(Cc1cc(=O)oc2cc(O)ccc12)NN=Cc1ccc(N(CCCl)CCCl)cc1 returned Vaccinia Venus inactive, VACV mCherry inh inactive, MARV entry inh 4.47µM, FMDV inh inactive and LASV entry inh inconclusive.
For O=C(NCc1ccco1)c1cc(-c2cccs2)nc2ccccc12 the results were Vaccinia Venus inactive, VACV mCherry inh inactive, MARV entry inh inconclusive, FMDV inh inactive, LASV entry inh inactive and Sm TGR inh inactive.
`CN(C)C/C=C(/c1ccc(Br)cc1)c1cccnc1` gave Vaccinia Venus inactive, VACV mCherry inh inactive, MARV entry inh 7.08µM, FMDV inh inactive and LASV entry inh inactive.
Screening CCC(=O)N(Cc1cc(=O)[nH]c2ccccc12)c1ccccc1 returned Vaccinia Venus inactive, VACV mCherry inh inactive, MARV entry inh inactive, FMDV inh inactive, LASV entry inh inactive and Sm TGR inh inactive.
COc1ccc2[nH]c(=O)c(CN(Cc3cccs3)Cc3nnnn3C(C)(C)C)cc2c1 was read as Vaccinia Venus inactive, VACV mCherry inh inactive, MARV entry inh 18µM!, FMDV inh inactive, LASV entry inh inactive and Sm TGR inh inactive.
Screening COC(=O)C(=Cc1ccccc1[N+](=O)[O-])C(=O)OC returned FMDV inh 16µM and Sm TGR inh 7.1µM.
Screening O=C(COC(=O)C1=COCCO1)Nc1ncc(C(F)(F)F)cc1Cl returned Vaccinia Venus inactive, VACV mCherry inh inactive, MARV entry inh inactive, FMDV inh inactive, LASV entry inh inactive and Sm TGR inh 100µM.
For O=C(O)c1ccc(Nc2ncnc3c2cnn3Cc2ccccc2)cc1 the results were Vaccinia Venus inactive, VACV mCherry inh inactive, MARV entry inh inactive, FMDV inh inactive, LASV entry inh inactive and Sm TGR inh inactive.
